Data from PubChem BioAssay (NCATS).
Records with an inconclusive call do not appear. Active and inactive are the calls of the source. The call rests on the fitted dose curve; in most records, active means well fitted curve in the direction sought with a large enough effect; inconclusive means small, poorly fitted or top-dose-only effect, or another doubt; inactive means no such curve, though single readings can be large; an effect the other way counts as inactive or inconclusive.

Experiments:
[1] = BET inhibitor-based combinations targeting novel dependencies in MECOM-rearranged (r) AML: SET-2 cell line (AID 2202231); details: SET-2 AML cells viability, CellTiter-Glo luminescence, 48 h; viability: hits give low values, concentration not given here; further: nearly all actives have a fitted effect of over 35% in size; further: potency means the concentration at half of the fitted maximal effect;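 on viability: plate controls were DMSO treated cells for no effect and wells without cells for full effect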
In short: (§1)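 Luminescent ATP readout (CellTiter-Glo) after 48 hr drug exposure gives viability. Curves span 11 concentrations and are normalized to DMSO and empty wells. Activity is reported as area under the curve and its Z-transform within each cell line.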

[2] = BET inhibitor-based combinations targeting novel dependencies in MECOM-rearranged (r) AML: OCI-AML3 cell line (AID 2202232); details: Potency: OCI-AML3 viability; further: nearly all actives have a fitted effect of over 35% in size; further: potency means the concentration at half of the fitted maximal effect
In short: as §1

[3] = BET inhibitor-based combinations targeting novel dependencies in MECOM-rearranged (r) AML: MV-4-11 cell line (AID 2202233); further: nearly all actives have a fitted effect of over 45% in size; further: potency means the concentration at half of the fitted maximal effect
In short: (§2)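 Luminescent ATP readout (CellTiter-Glo, 15 min at room temperature) after 48 hr drug exposure gave viability. Dose-response curves, normalized to DMSO and empty-well controls, were summarized as area under the curve and its mean-centred Z-score.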

[4] = BET inhibitor-based combinations targeting novel dependencies in MECOM-rearranged (r) AML: HNT-34 cell line (AID 2202234); further: nearly all actives have a fitted effect of over 35% in size; further: potency means the concentration at half of the fitted maximal effect
In short: as §2

[5] = BET inhibitor-based combinations targeting novel dependencies in MECOM-rearranged (r) AML: UCSD-AML1 cell line (AID 2202235); further: nearly all actives have a fitted effect of over 40% in size; further: potency means the concentration at half of the fitted maximal effect
In short: as §2

[6] = BET inhibitor-based combinations targeting novel dependencies in MECOM-rearranged (r) AML: AML-191 cell line (AID 2202236; further: nearly all actives have a fitted effect of over 35% in size; further: potency means the concentration at half of the fitted maximal effect)
In short: as §1

[7] = BET inhibitor-based combinations targeting novel dependencies in MECOM-rearranged (r) AML: AML-194 cell line (AID 2202237;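 further: plate controls were vehicle wells for no effect and wells without cells for full effect; nearly all actives have a fitted effect of over 40% in size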)
In short: as §1

COc1cc(OC)cc(N(CCNC(C)C)c2ccc3ncc(-c4cnn(C)c4)nc3c2)c1
active: Potency [1] 18600 nM | Potency [2] 18600 nM | Potency [3] 16600 nM | Potency [4] 2350 nM | Potency [5] 10500 nM | Potency [6] 18600 nM

COc1ncc(-c2ccc3nccc(-c4ccnnc4)c3c2)cc1NS(=O)(=O)c1ccc(F)cc1F
active: Potency [1] 332 nM | Potency [2] 83.3 nM | Potency [3] 105 nM | Potency [4] 263 nM | Potency [5] 37.2 nM | Potency [6] 209 nM

C[C@@H](O)[C@@H]1NC(=O)[C@H](CCCCN)NC(=O)[C@@H](Cc2c[nH]c3ccccc23)NC(=O)[C@H](Cc2ccccc2)NC(=O)[C@@H](NC(=O)[C@H](N)Cc2ccccc2)CSSC[C@@H](C(=O)N[C@H](CO)[C@@H](C)O)NC1=O
inactive: viability [1] 114% | Potency [2] | Potency [3] | Potency [4] | Potency [5] | Potency [6] | Potency [7]

COc1ccc(-c2nc(N3CCOCC3)c3sc(CN(C)c4ncc(C(=O)NO)cn4)cc3n2)cn1
active: Potency [1] 29.5 nM | Potency [2] 33.2 nM | Potency [3] 23.5 nM | Potency [4] 41.7 nM | Potency [5] 29.5 nM | Potency [6] 46.8 nM

COc1ccc(-c2oc3c(CC=C(C)C)c(OC4O[C@H](CO)[C@@H](O)[C@H](O)[C@H]4O)cc(O)c3c(=O)c2OC2O[C@@H](C)[C@H](O)[C@@H](O)[C@H]2O)cc1 (some centres undefined)
inactive: viability [1] 116% | Potency [2] | Potency [3] | Potency [4] | Potency [5] | Potency [6] | Potency [7]

Nc1cccc2c1CN([C@H]1CCC(=O)NC1=O)C2=O
active: Potency [4] 1180 nM
inactive: viability [1] 111% | Potency [2] | Potency [3] | Potency [5] | Potency [6] | Potency [7]
